Lmaj promast = inhibitors of Leishmania major promastigote growth. Leishmania major promastigotes, resazurin fluorescence viability. inhibition, % at 10 µM. 200,000 tested, 9% active; in the data active = inhibition above about 50%;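 also: promastigotes grown with compound for 44 hours at 28 °C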
Ins promoter up = MIN6 insulin promoter up-regulation. 190,000 tested, 0.3% active. MIN6 insulin promoter-GFP reporter, high-content imaging; hits give high values. z-score at 5 µM;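 active = z-score above 3 at 5 µM with at least 500 cells counted in the well; inconclusive = wells under 500 cells, flagged as cytotoxic or low count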
HCT116 PTEN-null = growth suppressors of cells with PTEN tumor suppressor deletion; viability, % at 10 µM; 140,000 tested, 1.2% active; HCT116 PTEN-null viability, CellTiter-Glo, 60 h; hits give low values;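 active = viability at or below a set limit, 4 SD under the median of all tested compounds, cut at about 3.7% in these data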;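 also: PTEN knockout HCT116 line with beta catenin targeted HCT116 as companion control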
Insulin prom inh = TRM-6 insulin promoter activity inhibition; TRM-6 cells (human fetal islet line), insulin promoter-eGFP reporter, imaging; reporter expression induced with tamoxifen; inhibition, % at 2 µM; 130,000 tested, 0.9% active; AID 1273;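 active = inhibition above the mean plus 3 SD, with well images judged a real hit on visual review, cut at about 60% in these data, passing the limit was not always enough; inconclusive = inhibition over the cutoff but images rejected on review; inactive = inhibition not above the cutoff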
HCT116 bCat-KO = beta-catenin-lacking colon tumor cell growth suppression; HCT116 beta-catenin knockout viability, CellTiter-Glo, 60 h; hits give low values; viability, % at 10 µM; 140,000 tested, 1.5% active;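 active = viability at or under a set limit, the compound median less 4 SD, cut at about 6% in these data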;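 also: 0% = Hyamine 1622 control at 20 µM and 100% = untreated cell control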
Autophagy mod = modulators of autophagy; MEF GFP-LC3 puncta imaging; test concentration mostly 10 µM; calls only at 10 µM (by protocol); 190,000 tested, 0.98% active; AID 463193;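 active = percentage of spot-positive cells more than 3 SD above its plate mean, without a fluorescence outlier flag or 80% toxicity; inconclusive = no clear call, values can overlap the other calls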;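 also: spot-positive cell cutoff set from DMSO-treated cells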
Numbers without * were called inactive; i = inactive; u = inconclusive; x = no result shown; + = active, no number. Rows were chosen to be rich in hits. Some 9.6% of all compounds tested hit in one or more screens of this group.

SMILES | Lmaj promast | Ins promoter up | HCT116 PTEN-null | Insulin prom inh | HCT116 bCat-KO | Autophagy mod
Cc1ccc(S(=O)(=O)NCCSc2nnnn2-c2cc(C)ccc2C)cc1 | 99.8* | 0.23 | 84.3 | -109.5 | 76.9 | i
O=C(NC12CC3CC(CC(C3)C1)C2)c1ccccc1 | -6.2 | 0.39 | x | x | x | i
CCC(C)NC(=O)C1CCN(S(=O)(=O)c2cccc3cccnc23)CC1 (stereo unspecified) | -3.5 | -0.12 | 77.6 | x | 74.2 | x
COc1ccc2[nH]c(=O)c(CN(Cc3cccs3)C(=S)Nc3cccc(C)c3)cc2c1 | 99.7* | 0.49 | 63.4 | 29.7 | 61.7 | i
CCC(C)(C)NC(=O)Cn1c(-c2ccc(C)cc2)noc1=O | x | -0.48 | x | x | x | x
COc1ccc(OC)c(Nc2ncnc3c2cnn3-c2cccc(C)c2)c1 | 17.6 | -0.25 | 26.2 | 12.5 | 25.1 | +
CSCCC(NS(=O)(=O)c1ccc(Br)cc1)C(=O)OCC(=O)NC1CC1 (stereo unspecified) | 3.8 | -0.27 | x | 83.3* | x | i
CCOC(=O)C1=C(C)N=c2s/c(=C\c3ccncc3)c(=O)n2C1c1ccc2c(c1)OCO2 (stereo unspecified) | 99.0* | 2.07 | 9.9 | 0.0 | 12.9 | i
CCN(CC)Cc1c(CC(C)C)oc(C)c1C(=O)O | -6.9 | 0.21 | 101.8 | -18.8 | 96.3 | i
Cc1c(Br)c([N+](=O)[O-])nn1C(C)C(=O)NCc1ccco1 (stereo unspecified) | 0.0 | -0.13 | 94.6 | x | 89.4 | i
S=C(c1ccccc1)N(c1ccccc1)c1ccccc1 | -3.4 | 0.08 | 87.5 | -3.3 | 88.8 | i
c1ccc(-c2nc(NCCCn3ccnc3)c3oc4ccccc4c3n2)cc1 | 99.7* | -1.05 | 26.4 | 63.9 | 25.1 | i
COC(=O)c1ccc(CNC(=O)c2ccc(COc3ccccc3)cc2)cc1 | 68.8* | 0.78 | 97.5 | 37.0 | 103.5 | i
CC(=O)NS(=O)(=O)c1ccc(NC(=O)C(Sc2ccccc2)c2ccccc2)cc1 (stereo unspecified) | -11.5 | 0.82 | 103.1 | 0.0 | 100.9 | i
CC1CCCC(NCC(O)COC(c2ccc(F)cc2)c2ccc(F)cc2)C1C (stereo unspecified) | 100.3* | -1.92 | x | x | x | +
CC[n+]1c(/C=C(/C)SC)sc2ccccc21 | 82.5* | -0.5 | 39.1 | x | 35.5 | i
COc1ccccc1-c1c(-c2ccc(OCC(=O)NN)cc2O)n[nH]c1C(F)(F)F | 87.2* | 1.26 | 78.8 | -92.6 | 76.3 | i
O=C(c1ccccc1)N1CCN(c2ncnc3c2cnn3-c2ccccc2)CC1 | -6.3 | -1.02 | 83.5 | -63.3 | 81.2 | i
Cc1cccc(NC(=O)CN2C(=S)NC(C)(C)CC2C)c1C (stereo unspecified) | -6.8 | x | 99.0 | 12.5 | 93.1 | i
CSc1ccc2c(c1)N(CCC1CCCCN1C)c1ccccc1S2 (stereo unspecified) | 99.2* | x | 1.4* | -86.4 | 1.2* | i
CC(=O)c1ccc(OCC(C)C)c(CN2CCCCC2)c1 | 85.7* | -0.55 | 81.5 | x | 79.2 | i
COc1cc(NC(=S)Nc2ccccn2)cc(OC)c1OC | 15.2 | 0.08 | x | x | x | i
COC(=O)Cc1c(O)ccn(C2CC2)c1=O | 2.7 | 0.21 | x | 25.7 | x | i
CCn1c(SCC(=O)O)nc2ccccc21 | -4.4 | 0.01 | x | 0.0 | x | i
COc1ccc(N2CCN(C(=O)c3c(C)nn(-c4ccccc4)c3C)CC2)cc1 | 50.2* | -0.22 | 93.2 | -8.3 | 93.9 | i
SMILES | Lmaj promast | Ins promoter up | HCT116 PTEN-null | Insulin prom inh | HCT116 bCat-KO | Autophagy mod
CCOC(=O)C1(Cc2ccccc2)CCN(Cc2ccc3c(c2)OCCO3)CC1 | 92.3* | -0.39 | x | x | x | i
CC(C)CC(C(=O)N1CCOCC1)N1Cc2ccccc2C1=O (stereo unspecified) | -6.1 | -0.1 | x | -13.3 | x | i
COc1ccc(C(=O)C2CCCN(C3Cc4ccccc4C3)C2)cc1OC (stereo unspecified) | 92.8* | -0.51 | x | 28.6 | x | i
CN(C)CCCn1c(N)c(S(=O)(=O)c2ccccc2)c2nc3ccccc3nc21 | x | 0.05 | x | x | x | x
O=C(Cn1ncc(N2CCCC2)c(Cl)c1=O)c1ccc(Cl)cc1 | -2.1 | -0.68 | x | -10.0 | x | i
CCN1CCCC1CNC(=O)Cn1ncc2c(=O)oc3ccc(C)cc3c21 (stereo unspecified) | 15.7 | 0.07 | 104.6 | x | 105.6 | x
